Experimental data published in PubChem BioAssay (NCATS).
Inconclusive results are not listed. A number with no mark means an inactive call. Activity calls are given as the source filed them. Calls come from the whole dose curve; as a rule, active = well fitted inhibition curve with a large enough effect; inconclusive = small, poorly fitted or top-dose-only effect; inactive = no such curve, though single readings can be large or run the other way.

Assay: P-glycoprotein substrates identified in KB-3-1 adenocarcinoma cell line, qHTS therapeutic library screen (AID 1346986); note: nearly all actives have a fitted effect of over 60% in size;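 note: potency is for cytotoxicity meaning loss of cell viability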
Details: KB-3-1 parental cells viability, CellTiter-Glo, 72 h; series mostly up to 44.5 µM; activity change, negative = cytotoxicity: at the top concentration
Protocol: The ATP-binding cassette transporters P-glycoprotein (P-gp) is known to limit brain penetration of many chemotherapy drugs. […] We used the CellTiter-Glo viability assay to test library compounds against the parental KB-3-1 human cervical adenocarcinoma cell line and the colchicine-selected sub-line KB-8-5-11 that over-expresses P-gp. KB-8-5-11 cells were also tested in the presence of a P-gp inhibitor (tariquidar) to assess reversability of transporter-mediated resistance. Of the tested compounds, a total of 90 P-gp substrates were identified including 55 newly identified P-gp substrates. Substrates were confirmed using an orthogonal killing assay against HEK-293 cells transfected with P-gp. As exemplars, we confirmed that AT7159 (cyclin-dependent kinase inhibitor); AT9283, (Janus kinase 2/3 inhibitor); ispinesib (kinesin spindle protein inhibitor); gedatolisib (PKI-587, phosphoinositide 3-kinase/mammalian target of rampamycin inhibitor); GSK-690693 (AKT inhibitor); and KW-2478 (heat shock protein 90 inhibitor) were substrates , and direct ATPase stimulation was assessed. ABCG2 was also found to confer high levels of resistance to AT9283, GSK-690693 and gedatolisib, while ispinesib, AT7519 and KW-2478 were weaker substrates.
The HeLa derivative cell line, KB-3-1, and its colchicine-selected, P-gp-overexpressing subline, KB-8-5-11 were maintained in DMEM with 10% FCS and Pen/Strep with glutamine at 37 degree C in 5% CO2. For KB-8-5-11 cells, colchicine was added to the medium at a concentration of 100 ng/mL. HEK-293 cells transfected with empty vector (pcDNA) or vector containing human ABCB1 (MDR-19) or ABCG2 (R-5) have been described previously (Robey, Lin, Qiu, Chan & Bates, 2011) and were maintained in EMEM supplemented with 10% FCS, Pen/Strep and glutamine with 2 mg/ml G418 to select for the expression of the transporter. Cultures were confirmed to be free of mycoplasma infection using the MycoAlert Mycoplasma Detection Kit (Lonza, Walkersville, MD). For the screen, assay medium was identical to culture medium except for KB-8-5-11 where colchicine was excluded from the medium.
All cell lines were plated into 1536-well plates at 500 cells/well in 5 uL media. Compounds were then pinned in dose-response using a 1536-head pin tool (Kalypsis, San Diego, CA) and plates were incubated at 37 degree C in 5% CO2 for an additional 72 h. CellTiter-Glo reagent (Promega) was dispensed into the wells, incubated for 5 min and luminescence was read on a ViewLux instrument (Perkin-Elmer). Cytotoxic compounds were defined as those that yielded a curve class of -1.1, -1.2, -2.1, -2.2, -2.3, or -2.4, a maximum response of >50% and an AC50 of < 10 uM. Cherry-picked hits from screening analysis were tested with both the KB pair of cell lines, and the pcDNA (empty vector control) and MDR-19 (P-gp overexpressing) pair were tested, in the absence and presence of tariquidar.
% is set by controls: 0 for no effect and ±100 for the full control effect; potency is the fitted concentration of half-maximal effect.

Which Potency does the source give for `O=C1c2ccccc2-c2c(NCCc3ccccc3)c(=O)[nH]c3cccc1c23` here?
The Potency was 1.03 µM (active).

Which Potency does the source give for `O=C(Nc1cccc(Nc2cc(Nc3cccc(C(F)(F)F)c3)ncn2)c1)C1CC1` here?
Its Potency is 0.92 µM (active).

With `C[n+]1cc(NC(=O)c2cccc(C(=O)Nc3cc4ccccc4[n+](C)c3)n2)cc2ccccc21` as the compound, how does the Potency read?
Its Potency is 16.4 µM (active).

With `CC(C)C(=O)OC[C@@]1(N=[N+]=[N-])O[C@@H](n2ccc(N)nc2=O)[C@H](OC(=O)C(C)C)[C@@H]1OC(=O)C(C)C` as the compound, how does the “outcome” value read?
The value was “inactive”.

For `COc1ccc(C(=O)Nc2sc3c(c2C(N)=O)CCCC3)cc1OC`, which “outcome” value is on record?
The value was “inactive”.

With `CN(C)CCCNc1c2ccccc2nc2c1[nH]c1ccccc12` as the compound, how does the Potency read?
Its Potency is 1.84 µM (active).

For `O=S(=O)(/N=C/c1c(O)ccc2ccccc12)c1cccs1`, which “activity change, negative = cytotoxicity” value is on record?
Its value is -0.802%.

Which “activity change, negative = cytotoxicity” value does the source give for `O=C1CCCC2=C1C(c1ncccc1Br)N=C(Nc1nc3ccccc3o1)N2` (stereo not given) here?
The value was 0.707%.

For `Cc1c[nH]c(/C=C2\C(=O)Nc3ccccc32)c1CCC(=O)O`, which “activity change, negative = cytotoxicity” value is on record?
The value was -19.1%.

Which “outcome” value does the source give for `O=C(NOCCO)c1ccc2cncn2c1Nc1ccc(I)cc1F` here?
Its value is “inactive”.

Which Potency does the source give for `Oc1cc(CNC(=S)/C=C/c2cc(O)c(O)c(Br)c2)cc(O)c1O` here?
The Potency was 7.31 µM (active).

For `CC(N)C1CCC(C(=O)Nc2ccncc2)CC1` (stereo not given), which “activity change, negative = cytotoxicity” value is on record?
The value was -1.63%.

Which Potency does the source give for `CC(C)(N)c1cc(C(=O)N[C@@H]2CCc3ccc(Oc4ccnc5c4CCC(=O)N5)cc3C2)cc(C(F)(F)F)c1` here?
Its Potency is 18.4 µM (active).

With `COc1cc(N2CCN(C(C)=O)CC2)ccc1Nc1ncc(Cl)c(Nc2ccc(N3CCN(C(C)=O)CC3)cc2OC)n1` as the compound, how does the Potency read?
The Potency was 14.6 µM (active).

With `NC(=O)c1nc(F)c[nH]c1=O` as the compound, how does the “activity change, negative = cytotoxicity” value read?
Its value is 1.99%.

With `CN1CCN(c2nc(C3=C(c4c[nH]c5ccccc45)C(=O)NC3=O)c3ccccc3n2)CC1` as the compound, how does the “activity change, negative = cytotoxicity” value read?
The value was 4.91%.

Which “activity change, negative = cytotoxicity” value does the source give for `CC1=CC(=O)C(C(C)C)=C/C1=N/OC(=O)c1ccccc1C` here?
The value was -6.74%.

Which “activity change, negative = cytotoxicity” value does the source give for `CC1CN(CC(=O)Nc2ccc3c(c2)Cc2cccc(-c4cc(=O)cc(N5CCOCC5)o4)c2S3)CC(C)O1` (stereo not given) here?
Its value is -16.6%.

With `CCN(CC)CCNC(=O)c1c(C)[nH]c(/C=C2\C(=O)Nc3ccc(Cl)cc32)c1C` as the compound, how does the Potency read?
Its Potency is 16.4 µM (active).

For `C=CC(=O)Nc1cccc(Nc2nc(Nc3ccccc3)ncc2C)c1`, which Potency is on record?
The Potency was 18.4 µM (active).

Which Potency does the source give for `COc1cc2ncnc(Nc3ccc(NC(=O)c4ccccc4)cc3)c2cc1OC` here?
Its Potency is 20.6 µM (active).

Which “activity change, negative = cytotoxicity” value does the source give for `N#Cc1cccc(CN2CCC(N(Cc3cccnc3)C(=O)Nc3ccccc3-c3ccccc3)CC2)c1` here?
The value was -16.1%.

With `Cc1cn([C@H]2C[C@H](O)[C@@H](CO)O2)c(=O)nc1N` as the compound, how does the “activity change, negative = cytotoxicity” value read?
The value was -2.62%.

Which Potency does the source give for `CC(C)n1cc(-c2ccc(Oc3ccccc3)cc2)c2c(N)ncnc21` here?
The Potency was 14.6 µM (active).

With `NC(=O)c1ncn(C2O[C@H](CO)[C@@H](O)[C@H]2O)c1N` (stereo not given in full) as the compound, how does the “activity change, negative = cytotoxicity” value read?
The value was -1.08%.

Which “activity change, negative = cytotoxicity” value does the source give for `CC(Sc1nc2c(cnn2-c2cccc(Cl)c2)c(=O)[nH]1)C(N)=O` (stereo not given) here?
Its value is -4.4%.

Which Potency does the source give for `COC(=O)C#Cc1ccc([N+](=O)[O-])cc1` here?
Its Potency is 13 µM (active).

Which Potency does the source give for `Cn1cc(C2=C(c3cn(CCCSC(=N)N)c4ccccc34)C(=O)NC2=O)c2ccccc21` here?
The Potency was 5.17 µM (active).

With `Cc1cc(I)ccc1Nc1c(C(=O)NOCC2CC2)cc(F)c(F)c1F` as the compound, how does the Potency read?
The Potency was 23.1 µM (active).

With `O=C1NC(=O)C(c2c[nH]c3ccccc23)=C1c1c[nH]c2ccccc12` as the compound, how does the “activity change, negative = cytotoxicity” value read?
The value was -19.4%.

For `Cc1ccc(Nc2ncc3c(n2)N(C)C(=O)N(c2cc(NC(=O)c4cccc(C(F)(F)F)c4)ccc2C)C3)cn1`, which “activity change, negative = cytotoxicity” value is on record?
Its value is -41.2%.

Which Potency does the source give for `O=C1NCCSc2c1sc1ccc(O)cc21` here?
Its Potency is 6.51 µM (active).

Which “activity change, negative = cytotoxicity” value does the source give for `O=C1CCCC2=C1C(c1ccccc1Br)N=C(Nc1nc3ccccc3o1)N2` (stereo not given) here?
Its value is 1.38%.

With `O=c1sn(-c2cccc3ccccc23)c(=O)n1Cc1ccccc1` as the compound, how does the “activity change, negative = cytotoxicity” value read?
The value was -26.9%.

With `Cc1cc(F)c(Nc2ncnc3cc(OCc4ccccc4)ccc23)cc1O` as the compound, how does the “activity change, negative = cytotoxicity” value read?
Its value is -8.22%.

With `Cc1c(-c2ccnc(Nc3cc(Br)cc(C(F)(F)F)c3)n2)sc(=O)n1C` as the compound, how does the “outcome” value read?
Its value is “inactive”.

With `BrC1C(Br)C(Br)C(Br)C(Br)C1Br` (stereo not given) as the compound, how does the “activity change, negative = cytotoxicity” value read?
The value was -1.64%.

Which “activity change, negative = cytotoxicity” value does the source give for `CC(CCc1ccccn1)(CCc1ccccn1)C(=O)c1ccccc1` here?
The value was 0.821%.

With `Clc1ccc2ncc(-c3cccc(NC4CCNC4)n3)n2c1` (stereo not given) as the compound, how does the Potency read?
The Potency was 0.82 µM (active).

For `CNC(=O)c1c(C)oc2cc(Oc3ncnc4cc(OC)c(OC)cc34)ccc12`, which “outcome” value is on record?
Its value is “inactive”.
